GFP derepression: epigenetic GFP locus derepression in mouse cells | mouse C127i GFP locus derepression, cytometry, 30 h | hit rate 0.09% among 68,000 | Potency, µM (highest dose often 46.1 µM) | AID 597
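Derepression screen: silenced CMV-GFP reporter in murine C127i cells, 30 h compound incubation at 37 C, washed cells imaged by laser-scanning cytometer to enumerate GFP-expressing objects of 20 to 120 um.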
HBB splice mod: alters splicing of the hemoglobin beta chain. AID 925. HBB splicing reporter cell assay, activation; EGFP reporter with mutant IVS2-654 intron; response scale: normalised to 500 nM splice-correcting PNA. hit rate 0.06% among 65,000. Potency, µM (top dose mostly 46.1 µM), usual class: activators
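HeLa cells stably expressing EGFP interrupted by mutant beta-globin intron 2 (IVS2-654), 500/well in 2% FCS. Treated with compound for 2 days at 37C. Splicing correction scored as total well GFP intensity (488 nm excitation, 500-520 nm emission); 500 nM antisense PNA served as control.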
Tau fil binding: binders of human tau filaments; Potency, µM (doses to about 57.1 µM); recombinant tau filaments, thioflavin S fluorescence, 15 h; filaments grown with octadecylsulfate alongside compound; hit rate 2% among 71,000; P10636; AID 596;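 note: actives lower thioflavin S fluorescence by blocking filaments or displacing dye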
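His-tagged recombinant human tau (exons 2, 3 and 10 included), 1 uM, was induced to fibrillize by 30 uM sodium octadecylsulfate with compound present. After 15 h at 37 C, thioflavine S fluorescence (ex 450, em 510 nm) was read.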
ALOX15 inhib: 15-hLO (ALOX15) enzyme inhibition. P16050. purified 15hLO-1, xylenol orange hydroperoxide absorbance. Potency, µM (top dose mostly 57.1 µM), usual class: inhibitors. hit rate 1.4% among 74,000; note: nearly all actives have a fitted effect of over 55% in size
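Purified human 15hLO-1 (40 nM) in 25 mM Hepes pH 7.5, 0.01% Triton X-100, preincubated 15 min RT with compound, then 50 uM arachidonic acid for 6 min. Hydroperoxide read by ferrous/xylenol orange, 30 min; 573/405 nm absorbance ratio gave progress.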
15-hLO-2 inh: blocks human 15-lipoxygenase 2 activity; Potency, µM (series often up to 57.1 µM), hits mostly inhibitors; purified 15hLO-2, xylenol orange hydroperoxide absorbance; hit rate 0.56% among 110,000; note: nearly all actives have a fitted effect of over 60% in size
Target sequence (O15296 whole entry, looked up): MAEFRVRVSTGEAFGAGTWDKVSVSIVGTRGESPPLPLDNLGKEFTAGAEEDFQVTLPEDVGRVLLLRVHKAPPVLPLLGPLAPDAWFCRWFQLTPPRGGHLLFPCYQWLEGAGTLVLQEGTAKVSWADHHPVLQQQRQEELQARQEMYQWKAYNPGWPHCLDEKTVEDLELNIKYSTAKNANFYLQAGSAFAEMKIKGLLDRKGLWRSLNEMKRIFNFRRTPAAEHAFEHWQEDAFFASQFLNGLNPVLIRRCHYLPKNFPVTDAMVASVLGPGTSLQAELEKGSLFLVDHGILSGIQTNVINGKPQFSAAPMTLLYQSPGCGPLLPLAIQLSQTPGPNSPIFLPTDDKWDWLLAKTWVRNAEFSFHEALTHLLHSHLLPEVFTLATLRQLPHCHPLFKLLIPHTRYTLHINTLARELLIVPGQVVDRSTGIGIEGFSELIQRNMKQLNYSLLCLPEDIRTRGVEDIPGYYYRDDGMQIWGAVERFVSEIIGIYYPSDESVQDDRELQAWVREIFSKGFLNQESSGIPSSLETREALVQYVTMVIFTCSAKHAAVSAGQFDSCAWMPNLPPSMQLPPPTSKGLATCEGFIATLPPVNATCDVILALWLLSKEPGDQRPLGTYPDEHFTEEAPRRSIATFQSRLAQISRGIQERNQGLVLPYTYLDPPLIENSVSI
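Purified human 15hLO-2 (50 nM) preincubated 15 min with compound, then 45 uM arachidonic acid for 90 min at RT in 25 mM Hepes pH 7.5, 0.01% Triton X-100. Hydroperoxide detected by Fe-xylenol orange; 573/405 nm absorbance ratio.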
Ub-GFP proteasome: inhibits proteasome, raising ubiquitin-GFP reporter fluorescence | Ubiquitin-GFP reporter cells, proteasome inhibition, GFP fluorescence; response scale: untreated = 0%, 10 µM MG-132 = 100% | Potency, µM (doses to about 45.9 µM), usual class: activators | 67,000 tested, under 10 active | AID 526; active = well fitted activation curve with a large enough effect, not every such curve was filed as active; inconclusive = small, poorly fitted or top-dose-only effect, or another doubt; inactive = no such curve, though single readings can be large or run the other way
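Proteasome blockade was scored as a rise in GFP-expressing U2OS cells carrying a ubiquitin(G76V)-GFP construct, imaged after 4 hr compound treatment at 37 °C across a 46 uM–2.9 nM series.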
Hits are given with their value; [ ] = remark or other dose. The list is not random: actives were taken first. Their share in the collection is about 2.3%. Unless noted, calls come from the whole dose curve; as a rule, active = well fitted curve in the direction sought with a large enough effect; inconclusive = small, poorly fitted or top-dose-only effect, or another doubt; inactive = no such curve, though single readings can be large; an effect the other way counts as inactive or inconclusive.

Results for O=C(O)c1cc(S(=O)(=O)N2CCOCC2)ccc1N1CCOCC1 ?
15-hLO-2 inh: inactive

Results for OC12CCCCC1C(c1ccc3c(c1)OCO3)N(Cc1ccc(F)cc1)CC2 (centres undefined) ?
GFP derepression: inactive; HBB splice mod: inactive[0.369 µM]; Tau fil binding: inconclusive; ALOX15 inhib: inactive; 15-hLO-2 inh: inactive; Ub-GFP proteasome: inactive

Results for CCOC(=O)C1CCCN(C(=O)c2cnn3c(C(F)(F)F)cc(-c4ccccc4)nc23)C1 (centres undefined) ?
GFP derepression: inactive; HBB splice mod: inactive; Tau fil binding: 12.6µM; ALOX15 inhib: inactive; 15-hLO-2 inh: inactive; Ub-GFP proteasome: inactive

What do the screens show for `COc1ccc(-n2c(C)cc(C(=O)CSc3nn4c(=O)c(C(C)(C)C)nnc4s3)c2C)cc1`?
GFP derepression: inactive; HBB splice mod: inactive; Tau fil binding: 20µM; ALOX15 inhib: inactive; 15-hLO-2 inh: inactive; Ub-GFP proteasome: inactive

How did COc1ccc(/C=C/C(=O)NC(=S)NCCc2ccc(OC)c(OC)c2)cc1 do in these assays?
15-hLO-2 inh: inactive

What do the screens show for `CCCc1cc(=O)[nH]c(Nc2ccc(N3CCCCC3)cc2)n1`?
GFP derepression: inactive; HBB splice mod: inactive; Tau fil binding: 25µM; ALOX15 inhib: inactive; 15-hLO-2 inh: inactive; Ub-GFP proteasome: inactive

How did Oc1c(CN2CCN(c3ccccn3)CC2)cc(Cl)c2cccnc12 do in these assays?
GFP derepression: 3.2µM; HBB splice mod: inactive; Tau fil binding: inactive; ALOX15 inhib: inactive; 15-hLO-2 inh: inactive; Ub-GFP proteasome: inactive

What do the screens show for `CCc1ccc(CCC(=O)Nc2sc3c(c2C#N)CCCC3)o1`?
GFP derepression: inactive; HBB splice mod: inactive; Tau fil binding: inactive; ALOX15 inhib: 15.8µM; 15-hLO-2 inh: inactive; Ub-GFP proteasome: inactive

How did CC(=O)Nc1ccccc1-c1nc2ccc(C(=O)N3CCN(c4cccc(C)c4)C(C)C3)cc2[nH]c1=O (centres undefined) do in these assays?
15-hLO-2 inh: inactive

Results for O=C1C2=CC[C@@H]3C(=O)N(c4ccc(F)cc4F)C(=O)[C@H]3[C@H]2[C@H](O)[C@H]2O[C@H]12 ?
HBB splice mod: inactive[9.22 µM]; ALOX15 inhib: inactive[11.4 µM]

What do the screens show for `Cc1cc(C)n2c(=S)[nH]nc2n1`?
GFP derepression: inactive; Tau fil binding: inactive; ALOX15 inhib: inconclusive; 15-hLO-2 inh: 6.3µM; Ub-GFP proteasome: inactive

Results for CN(C)CCNC(=O)c1ccc(-n2c(=O)c(=O)[nH]c3ccccc32)cc1 ?
ALOX15 inhib: inactive

What do the screens show for `CC[C@H](C)C(=O)O[C@@H]1CCC=C2C=C[C@H](C)[C@@H](CC[C@H]3C[C@@H](O)CC(=O)O3)[C@H]21`?
GFP derepression: inactive; HBB splice mod: inactive; Tau fil binding: inactive; Ub-GFP proteasome: inactive

What do the screens show for `CN(C)c1ccc(NC(=O)CN2CCC(C(=O)c3ccc(F)cc3)CC2)cc1`?
GFP derepression: inactive; HBB splice mod: inactive; Tau fil binding: 15.8µM; ALOX15 inhib: inactive; 15-hLO-2 inh: inactive; Ub-GFP proteasome: inactive

How did CCN(CC)CCNC(=O)c1ccc(Cc2nc3ccccc3[nH]2)cc1 do in these assays?
ALOX15 inhib: inactive

What do the screens show for `Cc1cc(C)c(C#N)c(N2CCN(Cc3ccc4c(c3)OCO4)CC2)n1`?
GFP derepression: inactive; HBB splice mod: inactive; Tau fil binding: inactive; ALOX15 inhib: inactive; 15-hLO-2 inh: inactive; Ub-GFP proteasome: inactive

What do the screens show for `O=C(O)/C=C\C(=O)Nc1cccc2c1-c1ccccc1C2=O`?
GFP derepression: inactive[9.22 µM]; HBB splice mod: inactive[9.22 µM]; Tau fil binding: inactive[11.4 µM]; ALOX15 inhib: inactive[11.4 µM]; 15-hLO-2 inh: inactive[11.4 µM]; Ub-GFP proteasome: inactive[9.17 µM]

What do the screens show for `CCOc1cc(-c2cc(-c3ccc(N)cc3)nc(N)c2C#N)ccc1O`?
GFP derepression: inactive; HBB splice mod: inactive; Tau fil binding: 31.6µM; ALOX15 inhib: 25.1µM; 15-hLO-2 inh: inactive; Ub-GFP proteasome: inactive

High-throughput results as filed in PubChem.
